SW480 rerep: inducers of DNA re-replication in SW480 colon cancer cells; SW480 DNA re-replication, Hoechst DNA content imaging, 48 h; hit rate 1.8% among 340,000; Potency, µM (titrated, usually from 46.1 µM), without a hit: top-dose re-replication activation, hits mostly activators; AID 624297; note: % of control where 0% means no effect; nearly all actives have a fitted effect of over 55% in size
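SW480 cells exposed to compounds for 48 hr at 37 C, 5% CO2, then Hoechst-stained 40 min. Nuclear DNA content imaged by fluorescence scanning (405 nm excitation, 500-530 nm emission); re-replication scored as increased high-intensity nuclei.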
A-T KAP1 phos: potential ataxia-telangiectasia treatments restoring KAP-1 phosphorylation; F2112 A-T fibroblasts, KAP-1 phosphorylation AlphaLISA; neocarzinostatin DNA damage 30 min before lysis; AID 485349; hit rate 0.19% among 320,000; Potency, µM (doses to about 57.5 µM), without a hit: at the highest dose activation, hits mostly activators; note: % of control where 0% means no effect; nearly all actives have a fitted effect of over 45% in size
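ATM-like activity read as KAP-1 phosphorylation via AlphaLISA donor/acceptor antibody pairs after lysis and 6 hr at 25C. Cells were ATM-null patient fibroblasts (F2112, hTERT), dosed 60 min, then exposed to the DSB inducer NCS for 30 min.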
p53 reactivator: mutant p53 re-activation in reporter cells | hit rate 0.063% among 320,000 | H1299 p53-A138V BP100-luciferase reporter, luminescence, 24 h | Potency, µM (doses to about 92.2 µM), for the others: top-dose activity change, positive = activation, actives largely listed as activators; note: % of control where 0% means no effect; nearly all actives have a fitted effect of over 45% in size
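p53-null H1299 cells stably carrying temperature-sensitive p53-A138V and a BP100-luciferase reporter were pinned with compounds (4-point, 1:5 series) and held 24 hrs at 37 deg C. Luminescence was read 10 min after detection reagent.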
ELG1 repair inh: blocks ELG1-dependent DNA repair in HEK293T cells. hit rate 2.3% among 330,000. AID 504467. HEK293T ELG1-luciferase reporter, luminescence, 16 h; DNA damage induced by 5-fluorouridine. Potency, µM (doses to about 46.1 µM), for inactives: at the top dose activity change, negative = inhibition, hits mostly inhibitors; note: % is set by controls: 0 for no effect and ±100 for the full control effect; nearly all actives have a fitted effect of over 55% in size
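Luminescence from the luciferase reporter, measured 30 min after ONE-Glo reagent at room temperature, was the read-out. Beforehand, 2,000 cells per well were exposed for 16 hr at 37 °C to 5-fluorouridine together with compound or vehicle.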
ELG1 genotoxic: genotoxicity induction in ELG1-luciferase HEK293T cells; Potency, µM (doses to about 46 µM), without a hit: at the top dose activity change, positive = activation, most hits filed as activators; hit rate 1.3% among 330,000; HEK293T ELG1-luciferase reporter, luminescence, 16 h; AID 504466; note: % of control where 0% means no effect; nearly all actives have a fitted effect of over 60% in size
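Cells (2,000/well) expressing the ELG1-luciferase fusion are dosed by pin tool and kept 16 hr at 37 °C, 5% CO2. Signal comes from ONE-Glo luciferase reagent after 30 min at room temperature.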
MCF10A rerep: inducers of DNA re-replication in MCF 10A breast cells; MCF 10A DNA re-replication, Hoechst nuclear intensity, 48 h; Potency, µM (top dose mostly 46.1 µM), for inactives: at the highest dose activity, positive = re-replication, hits mostly activators; hit rate 2.9% among 350,000; note: % of control where 0% means no effect; nearly all actives have a fitted effect of over 50% in size
Numbers without * were called inactive; ? = inconclusive; . = not tested or not shown; [ ] = another dose, or the depositor's remark. Compounds with a hit are over-represented: about 7.1% of the library has one in this group of screens. Calls come from the whole dose curve; as a rule, active = well fitted curve in the direction sought with a large enough effect; inconclusive = small, poorly fitted or top-dose-only effect, or another doubt; inactive = no such curve, though single readings can be large; an effect the other way counts as inactive or inconclusive. Potency is the fitted concentration of half-maximal effect.

SMILES | SW480 rerep | A-T KAP1 phos | p53 reactivator | ELG1 repair inh | ELG1 genotoxic | MCF10A rerep
COc1ccccc1NS(=O)(=O)c1ccc(C(=O)N2CCCC(C(F)(F)F)C2)cc1 (configuration not stated) | -7.4% | -4.4% | -6.5% | -4.5% | 0.6% | 16.8%
COc1ccccc1C(=O)Nc1ccc2c(c1)CN(Cc1cnc(C)s1)CC2 | 0.7% | 9.6% | -5.4% | ? | -12.3% | 13.5%
COc1ccc(C2=NN(C3=NN=C(N)Cc4ncnn43)C(O)(C(F)(F)F)C2)cc1 (configuration not stated) | -4.9% | -4.1% | 3.0% | 3.8% | -0.2% | 0.581µM*
COc1cc(OC)cc(C(=O)NNC(=O)CNC(=O)c2cccs2)c1 | 2.0% | -2.4% | -7.5% | -2.2% | -1.1% | -5.8%
O=C1C(Cc2ccccc2)Nc2ncnc(N3CCc4ccccc4C3)c2N1Cc1ccc(Cl)cc1 (configuration not stated) | ? | 17.6% | -4.0% | ? | -7.0% | 23.1µM*
CSc1ncnc2c1ccn2CC(=O)Nc1ccc(C)c(C)c1 | -8.5% | -7.5% | 14.2% | 15.9% | 0.4% | 38.2%
O=C(NCc1ccc(Cl)cc1)c1cc(=O)[nH]c2ccccc12 | -7.5% | 4.0% | -1.9% | ? | 1.3% | -1.6%
Cn1c(SCC(=O)Nc2ccccc2Oc2ccccc2)nnc1C1CC1 | -3.6% | 1.0% | -3.0% | 17.1% | 0.7% | 1.0%
O=C(COC(=O)c1cc(-c2cccnc2)nc2ccccc12)Nc1ccc(F)cc1F | 0.6% | 4.0% | -11.6% | -2.9% | -0.5% | 1.5%
CN1CCN(C(=O)CCCN2C(=O)/C(=C/c3cccc(Br)c3)SC2=S)CC1 | ? | -6.9% | ? | -5.6% | 1.6% | 23.1µM*
Cc1nn(-c2ccccc2)c(C)c1/C=N/NC(=O)c1cc(-c2ccc(Cl)s2)[nH]n1 | 5.17µM* | 2.9% | -4.5% | ? | -8.5% | 3.66µM*
CNc1ncc(-c2nnnn2-c2ccccc2)c(-c2ccccc2)n1 | 14.6µM* | 8.4% | -5.8% | -6.5% | 1.9% | ?
CC1=C[C@@H](O)CC(C)(C)[C@@H]1/C=C/C(C)=C/C=C/C(C)=C/C=C/C=C(C)/C=C/C=C(C)/C=C/C1=C(C)C[C@H](O)CC1(C)C | ? | . | . | . | . | 29.9µM*
CN1C(C(=O)Nc2ccccn2)C(=O)c2sc(Cl)cc2S1(=O)=O (configuration not stated) | -9.6% | . | . | . | . | -3.4%
COc1ccc(-c2cc(C(=O)N/N=C/c3ccc(OC)c(COCC(F)(F)C(F)F)c3)c3ccccc3n2)c(OC)c1 | 17.4% | 0.4% | -3.9% | ? | 3.4% | 23.1µM*
CC(C)OCCCNc1ccc(N2C(=O)CCCC2=O)cc1[N+](=O)[O-] | ? | -31.4% | 1.0% | -6.6% | -4.0% | 1.5%
C=CC(=O)Nc1ccc(Nc2nc(NC3CCC(N(C)C)CC3)nc3c2ncn3C(C)C)cc1 (configuration not stated) | 4.1% | -0.7% | 9.2% | 2.31µM* | 0.9% | ?
CCOc1ccc(N/C(=N/c2nc(C)cc(C)n2)NC(=O)CC)cc1 | 3.9% | 13.9% | -2.7% | 18.3µM* | -7.1% | 1.3%
COc1cc(/C=C2/SC(=O)N(Cc3ccccc3)C2=O)ccc1OCc1ccncc1 | 12.1% | 6.2% | 4.1% | 10.3µM* | -8.2% | ?
CC(=O)Nc1ccc(NC(=O)CSc2nnc(-c3cccs3)n2N)cc1 | -249.9% | -10.7% | -3.5% | 19.4% | 3.1% | 13.7%
CC(C)c1cccc(-c2ccc3c(c2)S(=O)(=O)c2cccc(C(=O)NC4CCCC4)c2C3=O)c1 | -7.5% | -9.3% | 4.0% | -2.6% | -1.4% | ?
CNS(=O)(=O)c1cccc(C(=O)OCC(=O)/C=C2/N(C)c3ccccc3C2(C)C)c1 | 3.1% | . | -9.5% | ? | -1.6% | ?
N#C/C(=C(/O)CSc1nnc(Cc2cccs2)n1C1CCCCC1)c1nc2ccccc2[nH]1 | 18.4µM* | -23.5% | 11.2% | ? | -8.7% | ?
CN(C)c1nc(N)nc(-c2nc3ccccc3s2)n1 | -0.8% | -7.7% | ? | ? | 3.26µM* | 2.5%
Clc1ccc2nc(N3CCNCC3)nc(-c3ccccc3)c2c1 | 11.2µM* | 7.2% | -9.6% | ? | 1.3% | ?
SMILES | SW480 rerep | A-T KAP1 phos | p53 reactivator | ELG1 repair inh | ELG1 genotoxic | MCF10A rerep
Cc1ccc(NC(=S)NNC(=O)CCn2cc(C)cn2)cc1 | 9.2µM* | -0.9% | 2.2% | 3.3% | 0.4% | 2.0%
COc1ccc(-c2csc(NC(=O)CSCc3c(C)noc3C)n2)cc1OC | -0.6% | 6.9% | -13.9% | 11.6µM* | -12.9% | ?
O=C(Nc1ccc2c(c1)OCO2)c1cccs1 | -4.8% | . | . | . | . | -5.2%
Cc1ccc(C(=O)COC(=O)COc2ccccc2O)cc1C | -5.9% | 6.3% | -0.4% | ? | 1.1% | -3.4%
Cc1ccc(C(=O)O/N=C(\N)Cc2cccs2)c(Cl)c1 | 8.8% | 3.5% | ? | ? | 2.06µM* | -4.7%
CCCCCCc1cc2cc(C(=O)NC)c(=N)oc2cc1O | 12.6µM* | 3.6% | 12.0% | 14.2% | -3.2% | ?
COc1cc(C=O)ccc1OCc1ccncc1 | -16.3% | -6.5% | 3.9% | 11.8% | 0.5% | -6.1%
COc1ccc(C(=O)/C=C/Nc2cc(C)on2)cc1 | -2.0% | -0.2% | ? | ? | 6.51µM* | -6.0%
O=C(NCCN1CCOCC1)C1CC(=O)N(c2ccc(F)cc2)C1 (configuration not stated) | -6.4% | 2.0% | 0.8% | 2.2% | 1.8% | 13.2%
C/C(=N/Nc1nc(-c2ccccc2)cc(-c2ccc(F)cc2)n1)c1cccc(N)c1 | ? | -0.2% | ? | 7.31µM* | -15.7% | 2.5%
CC(C)c1ccc(-c2cc(C(=O)N3CCOCC3)c3cc(Br)ccc3n2)cc1 | 0.6% | 4.47µM* | 22.8% | ? | -9.2% | 6.5%
O=C(NCCCN1CCOCC1)c1cccc(S(=O)(=O)N2CCc3ccccc3C2)c1 | 21.6%[1.84 µM] | -2.9% | -2.1% | -1.1% | -5.4% | ?
CCN(CC)c1ccc(NC(=O)c2ccccc2F)cc1 | 18.4µM* | -3.8% | 39.8µM* | ? | ? | ?
COc1ccccc1N1CCN(C(=O)CCC(=O)Nc2nnc(C(C)C)s2)CC1 | 1.5% | 8.0% | 4.9% | ? | 0.9% | 12.0%
Cc1cc(C)c(OCC(=O)OC(C)C(=O)NC2CC2)c(C)c1 (configuration not stated) | 0.2% | -0.1% | 15.9% | 7.8% | 2.5% | -4.4%
COc1ccc(C2c3cc4c(cc3OC(N3CCOCC3)C2C)OCO4)c(OC)c1 (configuration not stated) | ? | . | . | . | . | 2.91µM*
CCOC(=O)/C=c1\s/c(=C\c2c(OC)ccc3ccccc23)c(=O)n1CC(=O)NCC1CCCO1 (configuration not stated) | 5.8µM* | -4.9% | 4.1% | ? | -2.9% | 1.16µM*
COc1ccc(OC)c(C(=O)c2coc3ccc(OC(C)=O)cc23)c1 | ? | 3.7% | 3.7% | -0.1% | 0.5% | 20.6µM*
CCCCN1CC(=O)N2[C@H]3c4cc(Cl)ccc4OC[C@@H]3[C@H](c3ccccc3)[C@]2(C)C1=O | -7.6% | -7.7% | 3.9% | 18.3µM* | -4.0% | 0.8%
